Assay outcomes (PubChem)
RORgamma inh: qHTS for inhibitors of ROR gamma transcriptional activity; 310,000 compounds, 5.4% hits; Potency, µM (titrated, usually from 53.6 µM), for inactives: top-dose activity change, negative = inhibition, most hits filed as inhibitors; Drosophila S2 Gal4-RORgamma UAS-luciferase reporter, 20 h; Nuclear receptor ROR-gamma (Mus musculus), P51450; AID 2551, 2010; note: % is set by controls: 0 for no effect and ±100 for the full control effect; nearly all actives have a fitted effect of over 60% in size
Target sequence (P51450 whole entry, looked up, the tested form may be a part): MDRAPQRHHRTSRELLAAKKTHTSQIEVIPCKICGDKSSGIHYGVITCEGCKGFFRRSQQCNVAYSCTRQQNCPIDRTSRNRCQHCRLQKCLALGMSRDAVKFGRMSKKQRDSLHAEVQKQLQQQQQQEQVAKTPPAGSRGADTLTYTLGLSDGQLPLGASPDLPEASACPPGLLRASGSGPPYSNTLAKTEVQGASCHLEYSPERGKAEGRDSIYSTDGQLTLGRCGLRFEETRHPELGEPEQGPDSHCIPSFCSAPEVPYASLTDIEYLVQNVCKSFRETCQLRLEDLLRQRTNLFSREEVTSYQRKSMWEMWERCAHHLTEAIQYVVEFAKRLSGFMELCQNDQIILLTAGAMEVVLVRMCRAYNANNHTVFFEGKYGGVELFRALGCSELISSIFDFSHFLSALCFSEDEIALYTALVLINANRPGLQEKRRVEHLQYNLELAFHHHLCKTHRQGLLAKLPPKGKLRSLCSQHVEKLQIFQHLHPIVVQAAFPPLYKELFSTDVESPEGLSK
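Drosophila S2 cells stably expressing Gal4-DBD/mouse RORγ fusion under metallothionein promoter plus UAS-luciferase; compound 1 h, then 700 uM CuSO4 induction for 20 h at ambient temperature; inhibition read as reduced luminescence.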
VP16 counter: VP16 counterscreen qHTS for inhibitors of ROR gamma transcriptional activity. Drosophila S2 Gal4-VP16 UAS-luciferase, luminescence, 20 h. Potency, µM (top dose mostly 53.6 µM), inactives show top-dose activity, negative = inhibition, hits mostly inhibitors. 310,000 compounds, 3.5% hits. AID 2546, 2010;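 note: Gal4-VP16 expression switched on by copper sulfate through the metallothionein promoter; % is set by controls: 0 for no effect and ±100 for the full control effect; nearly all actives have a fitted effect of over 50% in size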
Chronic BCR inh: qHTS Assay to Find Inhibitors of Chronic Active B-Cell Receptor Signaling | ABC-DLBCL IkBa-CBG/CBR reporter, luminescence ratio, 4 h | Potency, µM (doses to about 46.1 µM), for inactives: at the top dose activity change, negative = inhibition, actives largely listed as inhibitors | 340,000 compounds, 0.05% hits | AID 493014, 2011; active = well fitted inhibition curve with a large enough effect in the signal ratio, with a control signal flat, not every such curve was filed as active; inconclusive = small, poorly fitted or top-dose-only effect, or effect the other way, or a change in a side signal; the % refers to the signal ratio;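 note: plate controls were basal doxycycline-induced cells for no effect and cells given 10 µM MG132 for full effect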
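TMD8 ABC-DLBCL cells carrying doxycycline-inducible green luciferase fused to IkappaBalpha plus unfused red luciferase were exposed to compounds (up to 46 uM) for 4 hrs at 37C. Activity came from the overlap-corrected green/red luminescence ratio.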
a7 integrin act: qHTS for Activators of Integrin-Mediated Alleviation for Muscular Dystrophy; Potency, µM (highest dose often 38.3 µM), for inactives: at the top dose activation, usual class: activators; AID 624291, 2012; 350,000 compounds, 0.064% hits; alpha7betagal myoblasts, beta-gal FDG fluorescence, 48 h;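 note: 100% = response of the positive control SU9516; nearly all actives have a fitted effect of over 60% in size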
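Alpha7betagal+/- myoblasts (passage 13) were plated 16-24 hr, then exposed to compounds (1:260 dilution of DMSO stock) for 48 hours at 37C. After MPER lysis, β-galactosidase reporter activity was read as FDG fluorescence (ex 480/em 540) after 30 minutes.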
uPA generation: qHTS for Inhibitors of Cell Surface uPA Generation. Potency, µM (top dose mostly 38.3 µM), without a hit: top-dose activity change, negative = inhibition, most hits filed as inhibitors. 330,000 compounds, 0.31% hits. AID 540303, 2011. cell surface uPA generation assay, qHTS; active = well fitted inhibition curve with a large enough effect; inconclusive = small, poorly fitted or top-dose-only effect; inactive = no such curve, though single readings can be large or run the other way; tested in mouse RAW 264.7 cells; note: % is set by controls: 0 for no effect and ±100 for the full control effect; nearly all actives have a fitted effect of over 55% in size
Mito fusion act: qHTS Assay for Small Molecule Inhibitors of Mitochondrial Division or Activators of Mitochondrial Fusion. S. cerevisiae fusion-defective mutant growth rescue, CellTiterGlo 48 h. Potency, µM (titrated, usually from 46.1 µM), for the others: at the highest dose growth rescue (activation), hits mostly activators. 320,000 compounds, 0.23% hits. AID 485298, 2010; note: % of control where 0% means no effect; nearly all actives have a fitted effect of over 45% in size
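Yeast fusion mutant, YPEG (non-fermentable carbon), compound, 48 h at 37C non-permissive; CellTiterGlo added, 10 min RT, luminescence read. Rescued growth = division inhibition.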
Numbers without * were called inactive; ? = inconclusive; . = no result given; [ ] = remark or other dose. This is a sample that favours compounds with a hit; in the whole collection about 5.5% have one here. Unless noted, calls come from the whole dose curve; as a rule, active = well fitted curve in the direction sought with a large enough effect; inconclusive = small, poorly fitted or top-dose-only effect, or another doubt; inactive = no such curve, though single readings can be large; an effect the other way counts as inactive or inconclusive. Potency is the fitted concentration of half-maximal effect.

SMILES	RORgamma inh	VP16 counter	Chronic BCR inh	a7 integrin act	uPA generation	Mito fusion act
CCCCn1c(C)cc2c(c1=O)C1O[C@](CCCC)(Cc3cc(C#N)ccc31)O2	-7%[10 µM]	-12%[10 µM]	25%[9.22 µM]	.	.	-3%[9.22 µM]
CCn1c(SCc2ccccc2Cl)nc2ccccc21	10µM*	-5%	-2%	4%	-1%	-7%
C/C(=N\NC(=O)c1ccc(Cl)cc1)c1ccc(Br)s1	0.35µM*	1.1µM*	-29%	-26%	0%	5%
Cc1ccc2nc(C)c(C(=O)NN=C3CCCCCC3)n2c1	13µM*	-25%	?	-12%	4.5µM*	-3%
COC(=O)N1c2ccccc2C23[C@@H]4CN5CCC[C@]6(CCC12C(O)(C6)C4=O)[C@H]53	-30%	-5%	.	.	.	.
COc1ccc(COC2OC[C@]3(C)[C@H]4C5=C(CN3C(=O)OC(C)(C)C)[C@H](C)C(CO)C(CO)C5CC[C@@H]24)cc1 (stereo not given in full)	4%	-11%	.	.	.	.
c1ccc(COC[C@@H]2CO2)cc1	-1%	2%	.	.	.	.
COCCNC(=O)CCn1nc(-c2ccc(C)cc2)ccc1=O	-1%	-4%	?	-30%	2%	2%
COc1ccc(OC)c(NC(=S)NN2CCOCC2)c1	28µM*	-8%[0.365 µM]	5%	19%	0%	-5%
NC(=O)c1cccnc1Oc1ccc(Cl)cc1	1%	8%	?	2%	-1%	-2%
Cc1cccc(C)c1NC(=S)N/N=C/c1c(Cl)cccc1Cl	0.5µM*	2.5µM*	-1%	-3%	1%	4%
N#CCCN(C(=O)c1ccco1)c1ccccc1	1.4µM*	9%	1%	11%	0%	1%
O=C(COc1cccc2cccnc12)N1CCc2ccccc2C1	18%	9%	-26%	-26%	-5%	2%
CCN(CC(=O)Nc1ccc2c(c1)OC(F)(F)O2)Cc1nc2ccccc2c(=O)[nH]1	10µM*	?	?	8%	3%	-1%
O=C(NC(=S)Nc1cccnc1Cl)c1ccco1	?	-7%	?	-6%	?	16%
CCN(CC)C(=O)Oc1ccc(Cl)c2cccnc12	17%	?	-1%	13%	-1%	1%
S=c1[nH]nc(Cc2cccc3ccccc23)n1-c1ccccc1	3.2µM*	7.1µM*	?	9%	3%	-1%
CCCOc1ccc(C2C(=O)N(C3CCCCCC3)CC(=O)N2Cc2ccccc2OC)cc1OC (stereo not given)	.	.	-2%	.	.	.
CSc1ncccc1C(=O)NC1CCCc2c1cnn2-c1ccc(C)c(C)c1 (stereo not given)	?	?	2%	-39%	2%	1%
C/C(=C\C(=O)c1ccc(Br)cc1)NNC(=O)c1ccccc1	.	.	.	-21%	-25%	.
CCCn1c(CNC(=O)c2ccccc2)nc2ccccc21	10µM*	-2%	-11%	0%	-7%	-9%
CCOc1ccc(CN(CCC#N)C(=S)NC(=O)c2ccccc2)cc1	0.4µM*	0.45µM*	9%	-21%	?	20%
Cc1ccccc1NC(=S)N(C)Cc1cccs1	?	2%	-8%	-40%	-4%	-7%
